# ChEMBL document CHEMBL3988442, “University of Dundee, Small-Polar-MMV Screening Library” (2021)
# Out of some 66,000 compounds screened, about 960 (1.5%) showed an effect of 50% or more. For the sample, strong results were picked, then their nearest neighbours and some compounds at random.
# Tested on: Trypanosoma brucei
# Assay: Trypanosoma brucei 72 hour study
# Format: functional, organism-based
# Set-up: scale not given: in the data most compounds retested in dose-response had high values
smiles,measurement,setting,value
Cc1ccc(-c2nc(CN3C[C@@H](C)NC[C@@H]3C)c(C)o2)s1,Percent Effect,"30.3 µM, […]",11.25%
CSc1ccc(C(CNC(C)=O)N2CCc3sccc3C2)cc1 (stereo not drawn),Percent Effect,"30.3 µM, […]",7.525%
COCCN1C(=O)C[C@H]2[C@H]1CCN2Cc1cccc(C#N)c1.O=C(O)C(F)(F)F,Percent Effect,"30 µM, 30.03 µM",17.08%
CC(C)CNC(=O)[C@H]1CCS(=O)(=O)[C@@H]2CN(Cc3ccc(Cl)cc3)C[C@H]12.O=C(O)C(F)(F)F,Percent Effect,"30 µM, 30.03 µM",63.22%
COCCn1ccc2cc(NC(C)=O)ccc21,Percent Effect,"30 µM, 30.03 µM",20.32%
Cc1nn(C)c2cnn(CC(=O)NCc3ccccc3F)c12,Percent Effect,"30.3 µM, […]",-20.3%
CCS(=O)(=O)N1Cc2ccccc2CC1C(=O)OCc1cc(C)no1 (stereo not drawn),Percent Effect,"30 µM, 30.03 µM",-34.32%
CC(C)c1nccc(CN(C)Cc2cnn(-c3ccccc3)c2)n1,Percent Effect,"30 µM, 30.03 µM",6.527%
CCNC(=O)[C@@H]1C[C@@H](N)CN1Cc1ccc(Sc2ccc(C)cc2)o1,Percent Effect,"30.3 µM, […]",100.1%
Cc1ccc(CN(C)C(=O)c2cnsn2)cc1,Percent Effect,"30 µM, 30.03 µM",-21.68%
O=C(O)C(F)(F)F.O=C(c1ccco1)N1CC[C@@H]2O[C@H](COCCN3CCCC3)CC[C@@H]21,Percent Effect,"30 µM, 30.03 µM",43.22%
COc1cccc(Nc2nc(C3CCNCC3)c3sc(C)c(C)n23)c1.Cl,Percent Effect,"30.3 µM, […]",63.57%
COCCC(=O)N[C@H]1CC[C@H](Nc2nccc(-c3ccncc3)n2)C1,Percent Effect,"30 µM, 30.03 µM",-1.414%
CC(CC(=O)N1CCN(c2cnccn2)CC1)c1ccc(F)cc1 (stereo not drawn),Percent Effect,"30 µM, 30.03 µM",-67.22%
Fc1cccc(-c2nccnc2C2CCCNC2)c1 (stereo not drawn),Percent Effect,"30.3 µM, […]",-21.91%
COc1ccnc(NC(=O)c2cscc2C)c1,Percent Effect,"30 µM, 30.03 µM",88.82%
CCc1nnc2n1CCN(C(=O)CCOc1ccc(C)cc1C)C2,Percent Effect,"30 µM, 30.03 µM",-30.52%
CCOCC1CN(c2ccncn2)Cc2cnn(CC)c21.O=C(O)C(F)(F)F.O=C(O)C(F)(F)F (stereo not drawn),Percent Effect,"30 µM, 30.03 µM",24.08%
CC(C)CCNC(=O)c1csc(NC2CC2)n1,Percent Effect,"30 µM, 30.03 µM",55.59%
Cc1csc2c(N3CCNC(C(=O)NCc4cccnc4)C3)ncnc12 (stereo not drawn),Percent Effect,"30 µM, 30.03 µM",-5.987%
O=C(COCc1ccccc1Cl)N1CCN(c2ccc(Br)cn2)CC1,Percent Effect,"30.3 µM, […]",6.228%
COc1ccc(C(C)NCCC(N)=O)cc1F (stereo not drawn),Percent Effect,"30 µM, 30.03 µM",-19.58%
COc1cc(CN2CC(=O)N(c3ccc(C)cc3)CC2C)cc(OC)c1 (stereo not drawn),Percent Effect,"30 µM, 30.03 µM",-11.31%
COc1cccc(NC(=O)N(CCO)Cc2ccsc2)c1,Percent Effect,"30 µM, 30.03 µM",51.17%
O=C(NCCN1CCCCC1)c1nc(-c2ccc3cc[nH]c3c2)no1,Percent Effect,"30 µM, 30.03 µM",29.87%
CN(C(=O)c1ncn2c1CN(C)S(=O)(=O)c1ccccc1-2)C1CC1.O=C(O)C(F)(F)F,Percent Effect,"30 µM, 30.03 µM",-19.09%
CC1(C)CC(N(Cc2ccccc2)Cc2cccnc2)CC(C)(C)N1.O=C(O)CC(O)(CC(=O)O)C(=O)O,Percent Effect,"30.3 µM, […]",27.73%
CCS(=O)(=O)c1ccccc1N1CCC(NC(=O)c2ccc[nH]2)CC1,Percent Effect,"30 µM, 30.03 µM",54.24%
Cc1nc(C2CCNCC2)cc(N(C)Cc2cc3cc(F)ccc3[nH]2)n1,Percent Effect,"30 µM, 30.03 µM",7.512%
CCNC(=O)[C@@H]1C[C@H](N)CN1Cc1ccc(Sc2ccc(C)cc2)o1,Percent Effect,"30.3 µM, […]",18.4%
CCOc1cc([C@@H]2N[C@H](c3nccs3)Cc3ccsc32)ccc1OC,Percent Effect,"30.3 µM, […]",9.707%
CC(C)CCN(C)Cc1nc2c(cnn2C)c(=O)[nH]1,Percent Effect,"30.3 µM, […]",0.4486%
Cc1cccc(Cc2nc3c([nH]2)CCCNC3=O)c1,Percent Effect,"30 µM, 30.03 µM",-3.182%
CCC1CN(C)c2ccccc2CN1C(=O)CCn1cncn1 (stereo not drawn),Percent Effect,"30 µM, 30.03 µM",12.6%
COc1cccc(Nc2nc(C3CCNCC3)c3ccccn23)c1.Cl,Percent Effect,"30.3 µM, […]",24.37%
CCn1ncc2c1C(COCC1CC1)CN(C(=O)c1ccncn1)C2.O=C(O)C(F)(F)F (stereo not drawn),Percent Effect,"30 µM, 30.03 µM",-0.6882%
CC(C)CNC(=O)[C@H]1CCS(=O)(=O)[C@@H]2CN(CC(C)C)C[C@H]12.O=C(O)C(F)(F)F,Percent Effect,"30.3 µM, […]",-19.44%
CNc1cc(C)nc(N2C[C@H](C3CC3)[C@@H](N)C2)n1,Percent Effect,"30 µM, 30.03 µM",85.5%
CN(Cc1cccnc1)C1CC2(CCN(c3ccccn3)CC2)C1.O=C(O)C(F)(F)F.O=C(O)C(F)(F)F.O=C(O)C(F)(F)F,Percent Effect,"30 µM, 30.03 µM",54.5%
Cl.OC1(c2ccc(F)cc2)CCN(Cc2ccccc2N2CCCC2)CC1,Percent Effect,"30.3 µM, […]",-34.29%
CCc1cc(=O)[nH]c(-n2nc(C3CC3)cc2NC(=O)C2CC2)n1,Percent Effect,"30 µM, 30.03 µM",97.36%
COCCNC(=O)[C@H]1C[C@@H]2CCN(c3nncs3)C[C@H]2O1.O=C(O)C(F)(F)F,Percent Effect,"30 µM, 30.03 µM",50.75%
Cc1cc(C(=O)NCc2cc(C)oc2C)no1,Percent Effect,"30 µM, 30.03 µM",-30.84%
Cc1nc(CN2CCC3(CCN(c4cnn(C)c4)C3=O)C2)cs1.O=C(O)C(F)(F)F (stereo not drawn),Percent Effect,"30.3 µM, […]",-7.553%
C1CC(N2Cc3nnn(CC4CC4)c3C(COCC3CC3)C2)C1.O=C(O)C(F)(F)F (stereo not drawn),Percent Effect,"30.3 µM, […]",-49.13%
Cc1noc([C@]23COC[C@H]2CN(C(=O)COC2CCCC2)C3)n1,Percent Effect,"30.3 µM, […]",-59.73%
Cc1cc(-c2cnc(NCc3ccc4c(c3)OCO4)nc2C(C)C)on1,Percent Effect,"30.3 µM, […]",70.78%
CN(C(=O)Cc1ccc(NC(=O)NC2CCC2)cc1)c1ccccc1,Percent Effect,"30 µM, 30.03 µM",-6.814%
Cc1ccccc1SC1CCN(C(=O)C2CNC(=O)N2)CC1 (stereo not drawn),Percent Effect,"30.3 µM, […]",-1.493%
CCn1ccnc1C1CCN(Cc2c(F)cccc2F)CC1,Percent Effect,"30 µM, 30.03 µM",86.79%
CN(CC(=O)NCC(F)(F)F)C(=O)c1ccc(C(=O)OC(C)(C)C)cc1,Percent Effect,"30 µM, 30.03 µM",14.69%
CC(C)n1c(=O)nc2n1C(=O)N(c1ccccc1)C2,Percent Effect,"30 µM, 30.03 µM",14.82%
Cn1cc(CN2CCC(F)(F)C3(CCN(c4ncc(F)cn4)C3)C2)cn1.O=C(O)C(F)(F)F (stereo not drawn),Percent Effect,"30.3 µM, […]",-7.399%
CNC(=O)CN1CC[C@H]2CN(C(=O)c3ccoc3)C[C@H]2C1.O=C(O)C(F)(F)F,Percent Effect,"30.3 µM, […]",-45.09%
Cc1ccc(CN2CCN(C3CCCC3)CC2CCO)o1 (stereo not drawn),Percent Effect,"30 µM, 30.03 µM",-4.422%
COc1cc(OC)cc(C2NC(=O)CN2Cc2ccc(Br)cc2)c1 (stereo not drawn),Percent Effect,"30 µM, 30.03 µM",-25.05%
O=C(O)C(F)(F)F.O=C(c1ccc(F)cc1)N1CCC2(CC1)CC(N1CCOCC1)C2,Percent Effect,"30.3 µM, […]",-59.01%
CC(CNCc1ccc(Cl)cc1)Oc1ccccn1.Cl (stereo not drawn),Percent Effect,"30 µM, 30.03 µM",-4.288%
Cc1ncccc1OC1(C(=O)NCCNc2ccccc2)CCNCC1,Percent Effect,"30.3 µM, […]",0.199%
Cc1ncsc1CN1C[C@@H]2COC[C@]2(C(=O)NCC2CC2)C1.O=C(O)C(F)(F)F,Percent Effect,"30 µM, 30.03 µM",-10.84%
CC(=O)N1CCC(NC(=O)Cc2csc(C(C)(C)C)n2)CC1,Percent Effect,"30.3 µM, […]",-5.92%
CCn1cc(S(=O)(=O)N2CCC(C)Sc3ccccc32)cn1 (stereo not drawn),Percent Effect,"30 µM, 30.03 µM",-33.91%
CN1CCN(c2nc(-c3cnn(C)c3)cs2)CC1,Percent Effect,"30 µM, 30.03 µM",-14.69%
Cc1cc(NC(=O)c2ccc(CN3CC[C@H](O)C3)cc2)ccc1F,Percent Effect,"30.3 µM, […]",41.32%
NC(=O)CNC(=O)c1ccc(CNCc2ccc(F)cc2F)cc1,Percent Effect,"30 µM, 30.03 µM",-29.88%
Cc1cc(NC(=O)Nc2ccc3c(ccn3CCN(C)C)c2)n(C)n1,Percent Effect,"30.3 µM, […]",55.17%
O=C(O)C(F)(F)F.O=C(O)C(F)(F)F.O=C(c1n[nH]c2c1CN(C1CCOC1)CC2)N1CCCC1 (stereo not drawn),Percent Effect,"30.3 µM, […]",8.032%
Fc1ccc(N2CCCN(c3ccc(Cn4ccnc4)cn3)CC2)cc1,Percent Effect,"30 µM, 30.03 µM",-16.3%
O=C(NCC1CCOC1)N1CCN(Cc2ccc3c(c2)CCO3)CC1 (stereo not drawn),Percent Effect,"30 µM, 30.03 µM",54.6%
CCC1CN(C)c2ccccc2CN1CCn1cncn1 (stereo not drawn),Percent Effect,"30 µM, 30.03 µM",56.46%
COc1cc(CNC(=O)NCc2c(C)cc(C)[nH]c2=O)ccc1C,Percent Effect,"30 µM, 30.03 µM",17.33%
Cc1sc(CN)nc1-c1ccc(Cl)cc1.Cl,Percent Effect,"30 µM, 30.03 µM",-33.68%
O=C(NCCCNc1ccc(C(F)(F)F)cn1)c1ccc(F)cc1,Percent Effect,10 µM,-67.47%
Cc1nc(C)c(CCN2CCC(Oc3ccccc3F)CC2)s1,Percent Effect,"30.3 µM, […]",55.32%
Cc1nc(CCN2CCC(Oc3ccccc3F)CC2)c(C)s1,Percent Effect,"30.3 µM, […]",14.09%
Cc1nc(CCN2CCC(Oc3ccccc3F)CC2)cs1,Percent Effect,"30.3 µM, […]",-2.649%
O=C(O)C(F)(F)F.O=C(O)C(F)(F)F.O=C1NC2(CCN(Cc3ccsc3)CC2)CC1c1ccncc1 (stereo not drawn),Percent Effect,"30 µM, 30.03 µM",34.47%
CC(C)n1c(=O)nc2n1C(=O)N(c1ccc(F)cc1)C2,Percent Effect,"30 µM, 30.03 µM",24.9%
COc1cc(Cl)cc(CN2CCCC(N3CCCC3)C2)c1OC (stereo not drawn),Percent Effect,"30 µM, 30.03 µM",-17.8%
c1sc(C2CCCCC2)nc1CN1CCn2c(nnc2C2CC2)C1,Percent Effect,"30.3 µM, […]",99.05%
c1sc(C2CCCC2)nc1CN1CCn2c(nnc2C2CC2)C1,Percent Effect,"30 µM, 30.03 µM",-23.12%
c1cnc(-c2nc(CN3CCn4c(nnc4C4CC4)C3)cs2)nc1,Percent Effect,"30 µM, 30.03 µM",1.717%
Cc1csc(C(=O)N2CCCC(c3[nH]ncc3S(C)(=O)=O)C2)c1 (stereo not drawn),Percent Effect,"30.3 µM, […]",68.17%
Cc1ccsc1C(=O)N1CCCC(c2[nH]ncc2S(C)(=O)=O)C1 (stereo not drawn),Percent Effect,"30.3 µM, […]",-15.29%
Cc1ccc(C(=O)N2CCCC(c3[nH]ncc3S(C)(=O)=O)C2)s1 (stereo not drawn),Percent Effect,"30.3 µM, […]",-30.56%
COCCN1CCC2(CC1)CN(C(=O)c1cccs1)CCO2.O=C(O)C(F)(F)F,Percent Effect,"30.3 µM, […]",-16.53%
CN(C)CCO[C@H]1CN(C(=O)c2cccs2)[C@@H]2COC[C@H]12.O=C(O)C(F)(F)F,Percent Effect,"30 µM, 30.03 µM",4.197%
CCC(=O)Nc1ccc(C(C)Nc2nc3c(cnn3C)c(=O)[nH]2)cc1 (stereo not drawn),Percent Effect,"30.3 µM, […]",99.39%
CC(Nc1nc2c(cnn2C)c(=O)[nH]1)c1ccccn1 (stereo not drawn),Percent Effect,"30.3 µM, […]",-31.46%
CC(C)Sc1ccc(C(C)Nc2nc3c(cnn3C)c(=O)[nH]2)cc1 (stereo not drawn),Percent Effect,"30.3 µM, […]",62.45%
CC(Nc1nc2c(cnn2C)c(=O)[nH]1)c1ccc(F)cc1 (stereo not drawn),Percent Effect,"30.3 µM, […]",-23.37%
Cc1ccc(C(C)N(C)Cc2nc3c(cnn3C)c(=O)[nH]2)cc1 (stereo not drawn),Percent Effect,"30 µM, 30.03 µM",18.7%
CC(Nc1nc2c(cnn2C)c(=O)[nH]1)c1ccc2c(c1)CCCC2 (stereo not drawn),Percent Effect,"30.3 µM, […]",35.38%
CSCC[C@H](N)c1nnc(SCC(=O)Nc2ccc(Br)cc2)o1.Cl,Percent Effect,"30 µM, 30.03 µM",-43.15%
CC(CNC(=O)c1ccc(F)cc1I)N1CCCC1 (stereo not drawn),Percent Effect,"30.3 µM, […]",0.5476%
COCCC(=O)NCCn1nc(C2CCNC2)c2cccnc21.Cl (stereo not drawn),Percent Effect,"30.3 µM, […]",-11.01%
Cc1nc(CN2CCC(O)(c3ccccc3F)CC2)c2ccccn12.O=C(O)CC(O)(CC(=O)O)C(=O)O,Percent Effect,"30.3 µM, […]",-5.12%
Cc1cccc(C)c1NC(=O)c1cc(S(N)(=O)=O)c(C)o1,Percent Effect,"30 µM, 30.03 µM",-12.34%
